Out of some 310,000 compounds screened, about 14,000 (4.5%) showed an effect of 50% or more. Effects have a minus sign here. The full list was thinned out, with strong results kept by preference.

This note sets out measurements from PMC4336329 (PLoS ONE, 2015).
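Note: peak tail current of the secondary pulse compared with the same well before compound.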

The target of this assay is human ether-à-go-go-related gene (hERG) potassium channel (human, UniProt Q12809). The assay can be described thus: primary screen, population patch clamp on CHO cells stably expressing hERG; higher = less effect of the substance.
human ether-à-go-go-related gene (hERG) potassium channel, sequence (Q12809 whole entry, looked up): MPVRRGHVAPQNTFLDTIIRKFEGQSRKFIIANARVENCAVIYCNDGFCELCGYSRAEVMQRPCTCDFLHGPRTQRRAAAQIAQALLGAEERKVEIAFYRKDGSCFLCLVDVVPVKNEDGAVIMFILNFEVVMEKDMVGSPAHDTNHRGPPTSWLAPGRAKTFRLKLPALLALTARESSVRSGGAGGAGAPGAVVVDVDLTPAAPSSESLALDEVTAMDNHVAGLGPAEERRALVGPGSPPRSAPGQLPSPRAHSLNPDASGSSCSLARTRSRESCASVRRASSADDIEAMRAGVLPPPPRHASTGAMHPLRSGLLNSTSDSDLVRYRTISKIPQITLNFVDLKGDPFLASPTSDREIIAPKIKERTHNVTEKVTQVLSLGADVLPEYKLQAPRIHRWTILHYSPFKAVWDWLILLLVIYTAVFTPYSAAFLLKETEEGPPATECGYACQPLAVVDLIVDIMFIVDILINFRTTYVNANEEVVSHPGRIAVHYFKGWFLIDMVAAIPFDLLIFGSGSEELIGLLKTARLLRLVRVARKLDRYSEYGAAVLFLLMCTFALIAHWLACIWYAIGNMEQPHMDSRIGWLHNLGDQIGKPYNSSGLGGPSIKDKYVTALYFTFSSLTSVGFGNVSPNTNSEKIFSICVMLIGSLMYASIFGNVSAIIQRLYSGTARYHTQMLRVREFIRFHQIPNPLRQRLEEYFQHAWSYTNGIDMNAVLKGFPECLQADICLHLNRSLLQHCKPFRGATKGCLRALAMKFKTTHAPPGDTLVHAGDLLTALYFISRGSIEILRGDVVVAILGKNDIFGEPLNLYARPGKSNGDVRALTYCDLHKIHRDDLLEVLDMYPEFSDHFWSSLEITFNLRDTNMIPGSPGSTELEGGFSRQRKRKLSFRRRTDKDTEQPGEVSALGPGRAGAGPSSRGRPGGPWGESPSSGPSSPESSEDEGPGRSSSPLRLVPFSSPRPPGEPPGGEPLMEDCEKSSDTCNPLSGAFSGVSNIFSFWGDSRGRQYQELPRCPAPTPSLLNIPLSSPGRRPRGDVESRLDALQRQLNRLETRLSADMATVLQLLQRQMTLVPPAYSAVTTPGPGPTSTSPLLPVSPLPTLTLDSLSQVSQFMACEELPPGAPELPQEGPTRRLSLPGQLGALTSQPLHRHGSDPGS
Consider `CCc1ccc(OCC(O)CN2CCN(CCO)CC2)cc1.Cl` (stereo not shown), for which the “hERG current change (%, negative = inhibition) at 10uM” value is -15.3%. The figure for `O=C(COC(=O)c1cnccn1)Nc1ccc(Cl)cc1C(F)(F)F` is 0.684%; for `Cc1cccc(OCC(=O)Nc2ccccc2N2CCCCC2)c1C` it is -21.9%; for `COc1ccc(C(=O)NC2CCCCC2)cc1S(=O)(=O)N1CCOCC1` it is -14.8%. For `COc1ccc(CCn2c(=N)c(C(=O)N3CCN(C)CC3)cc3c(=O)n4ccccc4nc32)cc1`, the “hERG current change (%, negative = inhibition) at 10uM” value is -76.2%. The figure for `COc1cccc(C2=CC(c3cccs3)n3nnnc3N2)c1` (stereo not shown) is 14.5%. In the case of `Cc1nnsc1C(=O)NNc1ccc(C(C)(C)C)cc1`, the “hERG current change (%, negative = inhibition) at 10uM” value was 14.1%. The value for `Cc1nn(-c2ccccc2)c(C)c1CN(C)C(=O)c1ccc(S(=O)(=O)NCc2ccco2)cc1` was -21.2%; that for `CC1(C)CC(=O)C=C(NNC(=O)C2CCCCC2)C1` was 8.47%. Regarding `CCn1cc(CNC(=O)c2cc(-c3ccccc3OC)nc3ccccc23)c(C)n1`, the “hERG current change (%, negative = inhibition) at 10uM” value is reported as -19.5%. For `N#C/C(=C(/O)c1ccc(Cl)cc1)c1nc2ccccc2[nH]1`, the “hERG current change (%, negative = inhibition) at 10uM” value is reported as 7.3%. With `COc1ccccc1CN1CC(C(=O)NCc2ccc(C)c(F)c2)CCC1=O` (stereo not shown), the “hERG current change (%, negative = inhibition) at 10uM” value is recorded as 0.721%. Regarding `O=C(CN1CCN(c2ccccc2)CC1)Nc1nccs1`, the “hERG current change (%, negative = inhibition) at 10uM” value is 5.11%. The value for `Cc1oc2ccc(Br)cc2c(=O)c1-c1nn[nH]n1` was 3.71%.

For the compound `CCCn1cnc2cc(NCc3ccccn3)ccc21`, the “hERG current change (%, negative = inhibition) at 10uM” value turned out to be -18.8%. `O=C(NCC1CCCO1)C(c1cccs1)N(Cc1cccs1)C(=O)c1ccc(-c2ccccc2)[nH]1` (stereo not shown): the “hERG current change (%, negative = inhibition) at 10uM” value turned out to be 7.78%. Regarding `Cn1nccc1C(=O)N/N=C/c1cccnc1`, the “hERG current change (%, negative = inhibition) at 10uM” value is -14.8%. Turning to `CC1CCCCN1S(=O)(=O)c1ccc(C(=O)N(CCCN(C)C)c2nc3ccc(Br)cc3s2)cc1.Cl` (stereo not shown), the “hERG current change (%, negative = inhibition) at 10uM” value is on record as -37%.

On to `COc1cccc(C(=O)C2CCCN(Cc3cn[nH]c3C3CCCCC3)C2)c1` (stereo not shown), for which the “hERG current change (%, negative = inhibition) at 10uM” value is reported as -32.1%. The figure for `O=C(CCC1CCN(Cc2ccccc2O)CC1)NC1CC1` is -23.7%. The figure for `CCN(CCn1cccn1)C(=O)CCc1nnc(CCc2ccccc2OC)o1` is 5.73%; for `CNCc1ccccc1OCc1ccc(F)cc1.Cl` it is -7.08%. Take `O=C(Oc1ccc(/C=N/Nc2ccccc2)cc1)c1ccccc1`: the “hERG current change (%, negative = inhibition) at 10uM” value is listed as 15.4%.

For the compound `CCN(C(=O)COC(=O)c1cc(-c2ccccc2)nc2c1c(C)nn2-c1ccccc1)C1CCS(=O)(=O)C1` (stereo not shown), the “hERG current change (%, negative = inhibition) at 10uM” value was 21.5%. The value for `O=C(CNC(=S)N(Cc1ccccc1)Cc1cccnc1)NCCc1ccccc1` was -41.3%. The value for `O=C(CSc1nnc(-c2cccs2)n1-c1ccccc1)NCc1ccc2c(c1)OCO2` was -43.7%; that for `O=S(=O)(c1ccccc1)N1CCN(C(=S)NCc2ccccc2)CC1` was -50.3%; that for `N#CCC(=O)N/N=C\c1ccc(OC/C=C/c2ccccc2)cc1` was 14.4%. The figure for `O=C(NCCc1cccc(Cl)c1)C1CCC(=O)N(Cc2ccc(Cl)cc2)C1` (stereo not shown) is -52.3%.

For `COC(=O)C1=CO[C@@H](C)[C@@H]2CN(CCc3c[nH]c4ccccc34)CC[C@H]12`, the “hERG current change (%, negative = inhibition) at 10uM” value is on record as -57%. The figure for `CC(=O)NC12CC3CC(C1)CC(C(=O)Nc1nc4ccc(F)cc4s1)(C3)C2` is -56.9%. The figure for `O=C(CSc1nnc2ccc(-c3cccnc3)nn12)Nc1ccc(F)cc1F` is -64.9%; for `O=c1c2c(-c3cccs3)csc2ncn1-c1ccccc1` it is -28.3%. For the compound `CC1CN(C2CCN(C(=O)COc3ccc(Cl)cc3)CC2)CC(C)O1.O=C(O)C(=O)O` (stereo not shown), the “hERG current change (%, negative = inhibition) at 10uM” value is listed as -38%. The value for `Cc1ccc2c(cnn2C(=O)CCC(=O)NC2CCCC2)c1` was -10.3%; that for `COc1ccc(C(=O)C2CCCN(Cc3ccc(C)s3)C2)cc1OC` (stereo not shown) was -71.6%. Turning to `CSc1nncc(/C(C)=N\Nc2ccccc2)n1`, the “hERG current change (%, negative = inhibition) at 10uM” value was determined as 9.18%. The value for `CC(=O)c1ccc2c(c1)C1C(Cl)C(Sc3ccccc3[N+](=O)[O-])CC1C(C(=O)O)N2` (stereo not shown) was -20.8%; that for `Cc1ccc2c(c1)c1c(n2C)C(=O)CCC1` was 11.8%. The value for `Cc1cc(-c2ccc(Cl)cc2)n2nc(C)cc2n1` was 4.45%; that for `COc1ccc(-n2cc(CNCC3CCOCC3)c(-c3cccc(F)c3)n2)cc1` was -78.5%; that for `COc1cc(OC)cc(-c2cc3nc(C)c(CCC(=O)O)c(C)n3n2)c1` was 26%.

For the compound `CC(=O)CCc1ccc(OCC(O)CNC2CCCc3ccccc32)cc1.O=C(O)C(=O)O` (stereo not shown), the “hERG current change (%, negative = inhibition) at 10uM” value is listed as -49%.
